From PubChem BioAssay AID1159524 (National Center for Advancing Translational Sciences (NCATS), 2015)
Among all 410,000 compounds or so, about 5,100 (1.2%) were called active. Where a call stands in place of a potency, no number is given. Roughly 8% stayed inconclusive and do not appear here. This is one part of a sample in which actives are shown more often than they occur. Calls come from the whole dose curve; tested in HEK293T cells.

assay: High Throughput Screening for Foot and Mouth Disease Virus Antivirals; conditions: FMDV antiviral cell-based qHTS; series mostly up to 57.9 µM; note: read-out not given here; nearly all actives have a fitted effect of over 45% in size
Potency is the fitted concentration of half-maximal effect.

| Structure (SMILES) | Potency |
| --- | --- |
| COc1ccc(F)c(CN2CCC3(CCC(CNC(=O)c4ccn(C)n4)O3)CC2)c1 (configuration not stated) | inactive |
| CCNc1ccc(C(=O)OCC(=O)N2c3ccccc3NC(=O)C2(C)C)cc1[N+](=O)[O-] | 20 µM (active) |
| Cc1ccc(NC(=O)Nc2sc3nc4n(c(=O)c3c2C)CCC(C)CC4)c(Cl)c1 (configuration not stated) | inactive |
| CC(C)OCCCNc1ncnc2c1[nH]c1ccc(F)cc12 | 39.8 µM (active) |
| COc1cc(=O)n2c(c1C(=O)N(C)Cc1nccs1)CCN(Cc1ccc(Cl)cc1)CC2 | inactive |
| CCOC(=O)c1c(NC(=O)COc2cc(C)ccc2C(C)C)sc(C)c1C | inactive |
| COC1[C@H](OC(N)=O)C(O)[C@H](Oc2ccc3c(O)c(NC(=O)c4ccc(O)c(CC=C(C)C)c4)c(=O)oc3c2C)OC1(C)C (some centres not stated) | inactive |
| Cc1cc(C)n2nc(C(=O)Nc3cccc(S(=O)(=O)N4CCOCC4)c3)nc2n1 | inactive |
| COc1ccc(CNc2ncnc3ccc(-c4cccnc4)cc23)c(OC)c1 | inactive |
| CCN(CC)S(=O)(=O)c1ccc2c(c1)N(CC(=O)NCC(C)c1ccccc1)C(=O)CO2 (configuration not stated) | inactive |
| COc1cc(C(=O)N2CCC(c3ccncc3)CC2)cc(OC)c1OC | inactive |
| COC(=O)c1ccccc1-c1cc(C)cc2c1OC(CNC(=O)C1CCOC1)C2 (configuration not stated) | inactive |
| CCSc1ncc(Cl)c(C(=O)Nc2c(C(=O)c3ccccc3)oc3ccccc23)n1 | inactive |
| COc1ccc(S(=O)(=O)NCc2cccn2Cc2cccc(C)c2)cc1 | inactive |
| CCN(CC(=O)NCCc1ccccc1)S(=O)(=O)c1ccc(C)cc1 | inactive |
| CCn1cc(C(=O)N2CCN(c3cc(C)ccc3C)CC2)c(=O)c2cc(S(=O)(=O)N(C)C3CCCCC3)ccc21 | inactive |
| O=C(CN1C(=O)c2ccccc2S1(=O)=O)N1CCc2ccccc21 | 0.794 µM (active) |
| CC(=O)c1ccc(NC(=O)c2ccc3c(Cl)c4c(nc3c2)CCCC4)cc1 | 22.4 µM (active) |
| COc1ccc(Cl)cc1-n1c(CCC(=O)O)ccc1-c1ccc(C)cc1 | inactive |
| O=C(O)CCn1cc(/C=C/C(=O)c2ccc(Cl)cc2)c(-c2cccc(Br)c2)n1 | 25.1 µM (active) |
| Cc1ccc2cccc(NC(=O)c3ccc(OC(C)C)cc3)c2n1 | inactive |
| COc1ccc(CCNC2=C(Cl)C(=O)N(Cc3ccccc3)C2=O)cc1OC | 25.1 µM (active) |
| COc1ccc(CC(=O)Nc2nnc3n2CCS3)cc1OC | inactive |
| O=C(Nc1ccc(CSc2ccccc2)cc1)c1ccc(CN2CCOCC2)cc1 | 5.01 µM (active) |
| Cn1c(=O)c2c(SCC(=O)NCC3CCCO3)nc(-c3ccccc3F)nc2n(C)c1=O (configuration not stated) | inactive |

| Structure (SMILES) | Potency |
| --- | --- |
| Cc1ccc(C(=O)Nc2nc(-c3ccccc3)ns2)cc1 | inactive |
| Cc1cccc(C(CC(=O)NCC2(c3ccccc3)CCCC2)c2ccccc2)c1O (configuration not stated) | inactive |
| CC(=O)Nc1cccc(OCC(=O)/C=C2\N(C)c3ccccc3C2(C)C)c1 | 25.1 µM (active) |
| COc1cccc(Cn2c(=O)c(-c3ccccc3)nc3cnc(OC)nc32)c1 | inactive |
| CCOc1ccccc1NC(=O)C1=C(C)Nc2ncnn2C1c1ccc(NC(C)=O)cc1 (configuration not stated) | inactive |
| CCS(=O)(=O)N1CCc2cc(C(=O)N3CCN(c4ccccc4OC)CC3)ccc21 | inactive |
| Cc1nnc2n1N=C(c1ccc3c(c1)NC(=O)CO3)CS2 | inactive |
| CC(=O)c1cc(CN2CCC(C(=O)Nc3cccc(-c4cscn4)c3)CC2)cs1 | 20 µM (active) |
| CC(C)=CCC/C(C)=C/CC/C(C)=C/CC/C(C)=C/CO | inactive |
| O=C(CSc1nc(=O)n(Cc2cccnc2)c2c1CCC2)Nc1ccc(F)cc1F | inactive |
| CCC1(C2CCN(Cc3cccnc3)CC2)NC(=O)N(CC2COc3ccccc3O2)C1=O (configuration not stated) | inactive |
| Oc1ccc(-c2c(-c3ccccc3)nn3c(C(F)(F)F)cc(C(F)(F)F)nc23)cc1 | inactive |
| O=C(CC(c1cccs1)N1Cc2ccccc2C1=O)Nc1ccc(F)cc1F (configuration not stated) | inactive |
| CC(C)(C)OC(=O)N[C@H](C(=O)OC(C)(C)C)c1ccc(Br)cc1 | inactive |
| COc1ccccc1C1CN(Cc2ccccc2O)Cc2ccccc2O1 (configuration not stated) | inactive |
| COc1cc(=O)n2c(c1C(=O)NCc1ccco1)CCN(Cc1ccccc1)CC2 | inactive |
| COc1ccc(-c2cc(C(=O)Nc3sc4c(c3C(N)=O)CCCC4)no2)cc1 | inactive |
| O=c1c(CN2CCOc3ccc(CN4CCC(Oc5cccnc5)CC4)cc3C2)coc2ccccc12 | inactive |
| CCc1nn(CCCC(=O)NCc2ccccc2OC)c(=O)c2cc3occc3n12 | inactive |
| COc1ccc(NC(=O)N2CC3(CCN(C(=O)c4cccn4C)CC3)C2)cc1 | inactive |
| CC(=O)c1ccc(F)c(-c2cc(C)cc3c2OC(CNC(=O)Cc2c[nH]c4ccccc24)C3)c1 (configuration not stated) | inactive |
| Nc1ncn(C2OC(CO)C(O)C2O)c(=O)n1 (configuration not stated) | inactive |
| COc1cc(Cl)c(C)cc1Nc1nnc(-n2nc(C)cc2C)c2ccccc12 | inactive |
| COc1cccc(Cn2c(=O)c(C)nc3cnc(Oc4ccccc4)nc32)c1 | inactive |
| CC1C(O)CC2C(C(=O)O)=CO[C@@H](O[C@H]3OC(CO)C(O)C(O)C3O)C21 (some centres not stated) | inactive |

| Structure (SMILES) | Potency |
| --- | --- |
| COc1ccc(-c2cn3nc(N4CCCC(C(=O)NCCCOC(C)C)C4)sc3n2)cc1 (configuration not stated) | inactive |
| O=C(NCCN1CCOCC1)c1cnn(-c2nccc(-c3cccs3)n2)c1C1CC1 | inactive |
| COc1ccc(CC(=O)Nc2ccc(-c3nc4ccccc4s3)c(C)c2)cc1 | inactive |
| COc1cc(CCC(=O)Nc2ccncc2Cl)cc(OC)c1OC | inactive |
| c1ccc(CN2CCN(Cc3ccc4c(c3)CN(Cc3c[nH]c5ccccc35)CCO4)CC2)nc1 | inactive |
| CCOC(=O)c1c(C)[nH]c2c1-c1ccccc1C(=O)C2=O | 7.08 µM (active) |
| Cc1c(S(=O)(=O)O)oc2c1C(=O)C(=O)c1c-2ccc2c1CCCC2(C)C | inactive |
| CC1CCN(S(=O)(=O)c2ccc3c(ccn3CCC(=O)NCc3ccc(N(C)C)cc3)c2)CC1 | inactive |
| O=C1c2ccccc2C(=O)N1CCC#Cc1ccc2cc(C3(O)CCCCC3)oc(=O)c2c1 | 39.8 µM (active) |
| O=C(c1cnccn1)N1CCC[C@@]2(CCN(Cc3ccncc3)C2)C1 | inactive |
| COc1cccc2oc(CCc3ccccc3)cc(=O)c12 | inactive |
| COCCn1c(=O)c(CCc2ccccc2)nc2cnc(N3CCNCC3)nc21 | inactive |
| O=C(Nc1cccc(NC(=O)N2CCN(c3ccccc3)CC2)c1)N1CCN(c2ccccc2)CC1 | 25.1 µM (active) |
| Cn1cc(-c2nc3cnc(N4CCNCC4)nc3n(CCc3ccccc3)c2=O)c2ccccc21 | inactive |
| N#C/C(=C\c1ccccc1F)c1nc2ccccc2c(=O)[nH]1 | inactive |
| Cc1c(C(=O)OC(C)C)sc(NC(=O)c2cccnc2)c1C#N | inactive |
| O=C(Nc1ccccc1C(=O)N1CCOCC1)c1ccc(CSc2ccccc2)cc1 | inactive |
| CCCCCCCCCCCCCCCC(=O)OC/C=C(C)/C=C/C=C(C)/C=C/C1=C(C)CCCC1(C)C | inactive |
| CN1C(=O)c2ccc(NC(=O)c3c(F)c(F)c(F)c(F)c3F)cc2C1=O | inactive |
| COc1ccc(CN(C)CCn2cc(C(=O)N3CCSCC3)nn2)cc1C | inactive |
| O=C(CSc1nc2cc3c(cc2c(=O)n1CCC1=CCCCC1)OCO3)NCc1ccco1 | inactive |
| C#CCOc1ccccc1/C=C1/C(=O)ON=C1C | 39.8 µM (active) |
| COc1ccc(C(=O)NCc2ccc(Cl)cc2)cc1S(=O)(=O)N1CCCC1 | inactive |
| Cc1nnc(SCc2cccc(Cl)c2)n(N)c1=O | inactive |
| O=C(O)c1ccc2c(c1)C(=O)N(c1ccc(/C=C/C(=O)c3ccccc3)cc1)C2=O | 14.1 µM (active) |

| Structure (SMILES) | Potency |
| --- | --- |
| COc1cc(Cl)c(C)cc1NC(=O)COC(=O)c1cc(SC)ccc1Cl | inactive |
| CCOC(=O)Cc1ccc(NC(=O)Nc2c[nH]c(=O)[nH]c2=O)cc1 | inactive |
| CCOC(=O)c1scc(-c2ccccc2)c1S(=O)(=O)Nc1ccccc1F | inactive |
| CCOC(=O)C1CCN(C(=O)Nc2cccc(OC)c2)CC1 | inactive |
| Cc1cc(C)n(CC(C)NCc2c(C(=O)N3CCOCC3)nc3c(C)cccn23)n1 (configuration not stated) | inactive |
| COc1ccc(N(Cc2ccc(N(C)C)cc2)C(=O)c2ccc(S(C)(=O)=O)cc2)cc1 | inactive |
| Cc1ccc(-n2ncc3c(=O)n(Cc4cccc(C(F)(F)F)c4)cnc32)cc1C | inactive |
| C[C@@]12CCC3C(CC[C@@H]4CC(O)CC[C@@]34C)C1CCC2O (some centres not stated) | inactive |
| O=C(/C(=C/c1cccc(Cl)c1)c1nc2ccccc2[nH]1)c1ccccc1 | 7.94 µM (active) |
| C/C=C(\C)C(=O)O[C@H]1CC(C)=C2C(=O)C=C(C)C2[C@@H]2OC(=O)[C@@](C)(OC(=O)C=C(C)C)C21 (some centres not stated) | inactive |
| COC(C)C(C(=O)OCC1=CCN2CC[C@H](O)[C@@H]12)C(C)C (some centres not stated) | inactive |
| Oc1ccc2c(c1)OCC1c3cc4c(cc3OC21)OCO4 (configuration not stated) | inactive |
| CS(=O)(=O)N1CCC2(CC1)CN(c1ccncc1)C2 | inactive |
| CC1=CC(C)(C)Nc2ccc(OC(=O)CN3C(=O)C4CCCCC4C3=O)cc21 (configuration not stated) | 20 µM (active) |
| Clc1ccc([C@@H]2C[C@H]3CC[C@@H]2N3)cn1 | inactive |
| CC(C)=CC1C(C(=O)O)C1(C)C (configuration not stated) | inactive |
| CCc1nc2cc(C(=O)NCC3CCS(=O)(=O)C3)cc(NC(=O)c3ccccc3OC)c2n1C (configuration not stated) | inactive |
| COC(=O)c1ccc(CN2CCCC(C(=O)Nc3cccc(-n4cnnn4)c3)C2)cc1 (configuration not stated) | 28.2 µM (active) |
| O=C(c1ccco1)N1CCC2(CC1)CCN(c1ncccn1)CC2 | inactive |
| CC[C@H](C)C(=O)N[C@H]1CCCN1C(=O)/C=C/c1ccccc1 | inactive |
| CCNS(=O)(=O)c1ccc(CCC(=O)N2CCN(c3cc(Cl)ccc3C)CC2)cc1 | 15.8 µM (active) |
| CC(C)CC(NS(=O)(=O)c1ccc2c(c1)oc(=O)n2C)C(=O)NCc1ccccc1Cl (configuration not stated) | inactive |
